These results are taken from PubChem BioAssay.

Experiment [1] can be described thus: antimalarial activity against Dd2 strain (AID 2302;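 active = growth inhibition above 50% at the single 2 µM test dose, taken to imply half-maximal potency below 2 µM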;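 note: 0% = DMSO untreated growth and 100% = chloroquine plus artemisinin killed control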). To be noted: P. falciparum Dd2 in RBCs, LDH growth readout, 72 h; at 2 µM; active compounds read high.
A short description of experiment [2]: human hepatoma cell viability loss – ATP luminescence, cytotoxicity control for P. falciparum antimalarial project, primary screen (AID 2303;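 active = inhibition above 50%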;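 note: 0% = DMSO wells and 100% = digitonin-killed cells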). To be noted: HepG2 viability, 24-48 h, at 10 µM, active compounds read high.
For experiment [3], the target named is L-lactate dehydrogenase (Plasmodium falciparum (isolate CDC / Honduras)) (UniProt Q27743). The experiment is described as follows: PfLDH activity inhibition – cell lysate, 3D7 strain, counter-screen for P. falciparum growth inhibition project (AID 2304).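 Note: 0% = vehicle and 100% = reference inhibitor.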 The following applies: P. falciparum 3D7 crude extract, LDH APAD/NBT absorbance; at 2 µM; active compounds read high.

Experiment [4] is described as follows: inhibition of 3D7 malaria parasite growth – strain 3D7 (AID 2306).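 Note: 0% = DMSO wells and 100% = chloroquine plus artemisinin control wells.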 The following applies: P. falciparum 3D7 erythrocytic growth, LDH absorbance, 72 h; at 2 µM; active compounds read high.
For experiment [5], the target named is Calcium-dependent protein kinase 1 (Plasmodium falciparum (isolate 3D7)) (UniProt P62344). The experiment is described as follows: PfCDPK1 kinase inhibitors, biochemical, TCAMS library (AID 1159585; cut-off not given, nearly all actives have IC50 up to about 0.98 µM;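 note: inhibitors leave more ATP so luminescence rises with inhibition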). The following applies: recombinant PfCDPK1, Kinase-Glo ATP depletion luminescence.
The target in experiment [6] is Plasmodium falciparum protein kinase 6 (PK6, PF3D7_1337100) (UniProt Q8IDW1). The experiment can be described thus: PfPK6 kinase inhibitors, biochemical, TCAMS library (AID 1159586). The following applies: recombinant PfPK6, Kinase-Glo ATP depletion luminescence.
Experiment [7] concerns the target Protein kinase 7 (PK7), Plasmodium falciparum 3D7 (PF3D7_0213400) (UniProt Q7YTF7). The experiment can be described thus: inhibition of Plasmodium PK7 catalytic activity – biochemical, TCAMS antimalarial set, Kinase-Glo luminescence (AID 1159587). To be noted: recombinant PfPK7, Kinase-Glo ATP depletion luminescence.
The target of experiment [8] is Calcium-dependent protein kinase 4 (Plasmodium falciparum (isolate 3D7)) (UniProt Q8IBS5). The experiment can be described thus: PfCDPK4 kinase inhibitors, biochemical, TCAMS library (AID 1159588; cut-off not given, nearly all actives have IC50 up to about 0.91 µM). To be noted: recombinant PfCDPK4, Kinase-Glo ATP depletion luminescence.

Unmarked numbers belong to inactive results. For some assays here: Potency and affinity values are given separately. Calls of active or inactive are those of the source. Unless noted, the rule behind the calls is not given here.

Sequence of Protein kinase 7 (PK7), Plasmodium falciparum 3D7 (PF3D7_0213400) (Q7YTF7 1-343): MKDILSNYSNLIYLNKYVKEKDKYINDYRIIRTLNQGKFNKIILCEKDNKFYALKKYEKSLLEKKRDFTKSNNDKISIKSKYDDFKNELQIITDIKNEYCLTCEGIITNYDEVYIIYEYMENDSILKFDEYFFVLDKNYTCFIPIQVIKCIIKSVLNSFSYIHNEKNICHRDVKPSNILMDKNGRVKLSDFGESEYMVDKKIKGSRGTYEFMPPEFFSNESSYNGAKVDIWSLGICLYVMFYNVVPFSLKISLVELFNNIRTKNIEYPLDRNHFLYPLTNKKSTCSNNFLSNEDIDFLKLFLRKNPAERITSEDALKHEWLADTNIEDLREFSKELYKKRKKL
Sequence of Calcium-dependent protein kinase 1 (Plasmodium falciparum (isolate 3D7)) (P62344 whole entry, looked up): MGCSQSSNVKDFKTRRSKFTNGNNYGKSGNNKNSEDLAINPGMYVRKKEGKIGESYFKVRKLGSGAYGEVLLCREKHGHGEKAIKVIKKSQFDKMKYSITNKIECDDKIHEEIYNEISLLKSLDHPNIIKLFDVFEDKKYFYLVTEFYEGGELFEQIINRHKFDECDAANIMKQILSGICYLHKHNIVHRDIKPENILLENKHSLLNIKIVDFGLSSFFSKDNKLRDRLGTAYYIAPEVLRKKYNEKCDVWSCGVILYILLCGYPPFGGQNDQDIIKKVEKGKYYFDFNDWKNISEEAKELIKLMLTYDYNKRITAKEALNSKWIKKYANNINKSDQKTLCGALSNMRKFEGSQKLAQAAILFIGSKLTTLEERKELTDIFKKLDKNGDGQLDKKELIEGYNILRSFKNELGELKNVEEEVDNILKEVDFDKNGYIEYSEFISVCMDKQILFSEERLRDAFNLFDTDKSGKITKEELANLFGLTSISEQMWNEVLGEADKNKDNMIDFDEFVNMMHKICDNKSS
Sequence of Calcium-dependent protein kinase 4 (Plasmodium falciparum (isolate 3D7)) (Q8IBS5 whole entry, looked up): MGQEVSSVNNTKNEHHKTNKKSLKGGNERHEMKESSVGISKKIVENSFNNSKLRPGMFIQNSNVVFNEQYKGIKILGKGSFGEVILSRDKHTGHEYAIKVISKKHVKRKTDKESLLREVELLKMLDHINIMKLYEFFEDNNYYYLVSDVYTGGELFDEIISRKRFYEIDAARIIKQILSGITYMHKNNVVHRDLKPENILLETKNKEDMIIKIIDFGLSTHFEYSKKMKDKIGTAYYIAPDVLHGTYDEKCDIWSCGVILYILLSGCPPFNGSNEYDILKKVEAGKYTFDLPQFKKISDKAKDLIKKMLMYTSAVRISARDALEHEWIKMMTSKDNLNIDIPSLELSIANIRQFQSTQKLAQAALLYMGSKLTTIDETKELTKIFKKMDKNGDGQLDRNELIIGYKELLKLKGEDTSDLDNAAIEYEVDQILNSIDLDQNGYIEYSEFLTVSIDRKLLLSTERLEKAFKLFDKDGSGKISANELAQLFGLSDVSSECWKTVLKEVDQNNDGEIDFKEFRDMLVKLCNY
Sequence of Plasmodium falciparum protein kinase 6 (PK6, PF3D7_1337100) (Q8IDW1 1-305): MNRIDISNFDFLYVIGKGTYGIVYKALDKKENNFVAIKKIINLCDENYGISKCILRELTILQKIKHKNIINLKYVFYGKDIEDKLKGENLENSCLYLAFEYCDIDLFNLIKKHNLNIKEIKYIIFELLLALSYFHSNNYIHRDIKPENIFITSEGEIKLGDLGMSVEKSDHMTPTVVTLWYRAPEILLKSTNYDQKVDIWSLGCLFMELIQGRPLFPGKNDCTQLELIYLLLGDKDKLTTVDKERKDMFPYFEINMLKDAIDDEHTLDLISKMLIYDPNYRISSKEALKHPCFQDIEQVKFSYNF
Sequence of L-lactate dehydrogenase (Plasmodium falciparum (isolate CDC / Honduras)) (Q27743 whole entry, looked up): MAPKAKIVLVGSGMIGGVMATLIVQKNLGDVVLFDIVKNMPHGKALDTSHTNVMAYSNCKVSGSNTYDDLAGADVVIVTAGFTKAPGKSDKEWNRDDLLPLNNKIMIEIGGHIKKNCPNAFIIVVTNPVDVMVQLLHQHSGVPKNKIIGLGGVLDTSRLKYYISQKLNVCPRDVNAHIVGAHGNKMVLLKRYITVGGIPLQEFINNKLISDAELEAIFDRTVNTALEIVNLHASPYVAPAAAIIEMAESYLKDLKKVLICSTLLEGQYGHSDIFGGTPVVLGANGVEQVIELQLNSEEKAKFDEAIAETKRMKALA

With `CC(=O)c1cccc(S(=O)(=O)NCCCNc2nc3cc(C)cc(C)c3cc2C#N)c1`, the growth inhibition is 75% (active) in experiment [1] and 95% (active) in experiment [4]. The inhibition in experiment [2] was 11%; in experiment [3], 1%. The result in experiment [5], in experiment [6], in experiment [7] and in experiment [8] was inactive.

For `COc1ccc(-c2cnc3[nH]cc(-c4ccc(C(=O)O)c(C)c4)c3c2)cn1`, the growth inhibition in experiment [1] and in experiment [4] was 99% (active) in each case. The figures for the inhibition in experiment [2] and in experiment [3] were 23% and -5%, respectively. Further, the result in experiment [5], in experiment [6], in experiment [7] and in experiment [8] was inactive.

For `COc1cccc(C(=O)NCc2n[nH]c(=S)n2-c2ccc(Cl)c(Cl)c2)c1`, the growth inhibition in experiment [1] was 100% (active); in experiment [4], 102% (active). Moreover, the values for the inhibition in experiment [2] and in experiment [3] were -1% and 5%, respectively. Also, the outcome in experiment [5], in experiment [6], in experiment [7] and in experiment [8] was inactive.

For the molecule `O=C(/C=C/c1ccc(Cl)c(Cl)c1)NCCCCN1CCCN(C(=O)Nc2ccc(F)c(Cl)c2)CC1`, the growth inhibition is 2% in experiment [1] and 87% (active) in experiment [4]. Besides, the values for the inhibition in experiment [2] and in experiment [3] were 69% (active) and 1%, respectively. Also, the result in experiment [5], in experiment [6], in experiment [7] and in experiment [8] was inactive.

For `CC1(C)C(=O)Nc2ccc3c(c21)CC1SC(=O)NN=C31` (configuration not stated), the growth inhibition in experiment [1] was 92% (active); in experiment [4] it was 96% (active). In addition, the inhibition in experiment [2] is 6%; in experiment [3] it was -1%. Moreover, the outcome in experiment [5], in experiment [6], in experiment [7] and in experiment [8] was inactive.

Take `CN(Cc1ccccc1)C(=O)c1nn(CCCN2CCC(N3CCCC3)CC2)cc1-c1ccc(Cl)c(Cl)c1`: the growth inhibition in experiment [1] is 66% (active); in experiment [4], 102% (active). Besides, the figures for the inhibition in experiment [2] and in experiment [3] were 43% and 0%, respectively. Moreover, the outcome in experiment [5], in experiment [6], in experiment [7] and in experiment [8] was inactive.

With `CC(C)CCC[C@@H]([C@@H](CC1CCCCC1)C(=O)N[C@@H](CCCCNC(=O)OCc1ccccc1)C(=O)Nc1nccs1)N(O)C=O`, the growth inhibition in experiment [1] was 90% (active); in experiment [4], 98% (active). Moreover, the inhibition in experiment [2] was -4%; in experiment [3] it was 3%. Further, the outcome in experiment [5], in experiment [6], in experiment [7] and in experiment [8] was inactive.

On to `COc1cc2c(cc1OC)C(C(=O)Nc1ccc(C(F)(F)F)cc1)C(c1cccs1)N(C)C2=O` (configuration not stated), for which the values for the growth inhibition in experiment [1] and in experiment [4] were 86% (active) and 99% (active), respectively. Moreover, the results for the inhibition in experiment [2] and in experiment [3] were 31% and 2%, respectively. For the same molecule, the outcome in experiment [5], in experiment [6], in experiment [7] and in experiment [8] was inactive.

Regarding `CC(CN(C)C)C(=O)Nc1cccc(-c2cccc(-c3nc4ccc(F)cc4[nH]3)c2)c1` (configuration not stated), the growth inhibition in experiment [1] was 94% (active); in experiment [4], 101% (active). For the same molecule, the figures for the inhibition in experiment [2] and in experiment [3] were 29% and 5%, respectively. Also, the outcome in experiment [5], in experiment [6], in experiment [7] and in experiment [8] was inactive.

In the case of `CCCC(C)Nc1nc(C)cc(N[C@@H](CC(C)C)C(=O)NC2CCCC2)n1` (some centres not stated), the figures for the growth inhibition in experiment [1] and in experiment [4] were 22% and 85% (active), respectively. For the same molecule, the inhibition in experiment [2] was 6%; in experiment [3], -2%. The result in experiment [5], in experiment [6], in experiment [7] and in experiment [8] was inactive.

Regarding `CCCCCCN(CCCCCC)CCCCNc1c2ccc(Cl)cc2nc2ccc(OC)cc12`, the growth inhibition was 94% (active) in experiment [1] and 100% (active) in experiment [4]. Further, the inhibition was 65% (active) in experiment [2] and 1% in experiment [3]. For the same molecule, the result in experiment [5], in experiment [6], in experiment [7] and in experiment [8] was inactive.

Turning to `O=C(N[C@@H](CC1CCCCC1)C(=O)NCCN1CCCCC1)c1ccc(O)c(-c2ccc(Cl)c(Cl)c2)c1`, the growth inhibition in experiment [1] is 99% (active); in experiment [4], 97% (active). Besides, the inhibition in experiment [2] is 14%; in experiment [3], -6%. The result in experiment [5], in experiment [6], in experiment [7] and in experiment [8] was inactive.

Regarding `CN(CCCCNC(=O)c1cc2ccccc2[nH]1)C1CC2(CCN(C(=O)OC(C)(C)C)CC2)c2ccccc21` (configuration not stated), the growth inhibition was 75% (active) in experiment [1] and 86% (active) in experiment [4]. Also, the inhibition in experiment [2] is 12%; in experiment [3], 2%. The outcome in experiment [5], in experiment [6], in experiment [7] and in experiment [8] was inactive.

`NCC(=O)Nc1cccc(Nc2nccc(-c3c(-c4cccc(NC(=O)c5ccccc5)c4)nn4ccccc34)n2)c1`: the growth inhibition in experiment [1] was 87% (active); in experiment [4], 96% (active). Also, the results for the inhibition in experiment [2] and in experiment [3] were 45% and 0%, respectively. Also, the outcome in experiment [5], in experiment [6], in experiment [7] and in experiment [8] was inactive.

As for `Cc1nc(C)c(CC(=O)Nc2ccc(-c3ccc(-c4nc5ccc(C(F)(F)F)cc5[nH]4)s3)cc2)s1`, the growth inhibition was 29% in experiment [1] and 90% (active) in experiment [4]. In addition, the inhibition in experiment [2] was 57% (active); in experiment [3], -8%. Further, the result in experiment [5], in experiment [6], in experiment [7] and in experiment [8] was inactive.

For the molecule `O=C(Nc1ccc(Cl)cc1)Nc1ccc(-c2cccc(-c3nc4ccccc4[nH]3)c2)cc1`, the growth inhibition in experiment [1] was 78% (active); in experiment [4], 100% (active). The inhibition in experiment [2] is 69% (active); in experiment [3], -3%. For the same molecule, the result in experiment [5], in experiment [6], in experiment [7] and in experiment [8] was inactive.

As to `FC(F)(F)c1ccc2nccc(NN=CC=Cc3ccccc3)c2c1`, the values for the growth inhibition in experiment [1] and in experiment [4] were 9% and 82% (active), respectively. For the same molecule, the inhibition is -4% in experiment [2] and -1% in experiment [3]. For the same molecule, the result in experiment [5], in experiment [6], in experiment [7] and in experiment [8] was inactive.

Regarding `CN1CCN(c2nc(NCCc3ccc(O)cc3)nc(NCc3ccccc3-c3ccc(C(F)(F)F)cc3)n2)CC1`, the growth inhibition is 82% (active) in experiment [1] and 90% (active) in experiment [4]. The results for the inhibition in experiment [2] and in experiment [3] were 35% and 6%, respectively. For the same molecule, the outcome in experiment [5], in experiment [6], in experiment [7] and in experiment [8] was inactive.

Take `CC1CCCCN1CCCNc1ncc2c(-c3ccc(NC(=O)Nc4cc(C(F)(F)F)ccc4F)c(F)c3)nn(C)c2n1` (configuration not stated): the growth inhibition in experiment [1] was 97% (active); in experiment [4] it was 101% (active). The inhibition in experiment [2] is 27%; in experiment [3], 2%. Besides, the outcome in experiment [5], in experiment [6], in experiment [7] and in experiment [8] was inactive.
